Results reported in PubChem BioAssay.
A number with no mark means an inactive call. The source made the active and inactive calls. Cut-off read from the data, not from the text of the source, unless noted: active = inhibition above about 42%; inactive = the rest.

Tested on: not listed separately
Experiment: StAR promoter reporter inhibitors, counter-screen for LRH-1 inverse agonist project, cell-based, luminescence, high throughput (AID 651611; in the data active = inhibition above about 28%)
Settings: StAR promoter luciferase reporter counterscreen, at 3.6 µM, hits give high values

| Compound | inhibition |
| --- | --- |
| COc1ccc(S(=O)(=O)/N=C2\C=C(Nc3ccc(O)cc3)C(=O)c3ccccc32)cc1 | 92% (active) |
| Oc1ccccc1N=Nc1nc(-c2ccccc2)c(-c2ccccc2)[nH]1 | 86.9% (active) |
| Nc1ccc2c(c1)C(=O)C(=O)c1ccccc1-2 | 98.5% (active) |
| CCN1/C(=C/C=C/c2oc3ccc(-c4ccccc4)cc3[n+]2CC)Oc2ccc(-c3ccccc3)cc21 | 92.2% (active) |
| Cc1ccc(C(C)C)c(OCc2ccc(C(=O)N/N=C/c3ccc(O)cc3O)cc2)c1 | 80.8% (active) |
| COc1cccc(N2CCN(c3ncnc4c3[nH]c3ccc(F)cc34)CC2C)c1 (stereo not drawn) | 93.4% (active) |
| O=c1c2ccccc2nc(N/N=C/c2c(O)ccc3ccccc23)n1O | 81.4% (active) |
| Cn1nc(-c2ccccn2)nc2c(=O)n(C)c(=O)nc1-2 | 56.7% (active) |

Biological target: Nuclear receptor subfamily 5 group A member 2 (Homo sapiens) (UniProt O00482)
Sequence (O00482 whole entry, looked up): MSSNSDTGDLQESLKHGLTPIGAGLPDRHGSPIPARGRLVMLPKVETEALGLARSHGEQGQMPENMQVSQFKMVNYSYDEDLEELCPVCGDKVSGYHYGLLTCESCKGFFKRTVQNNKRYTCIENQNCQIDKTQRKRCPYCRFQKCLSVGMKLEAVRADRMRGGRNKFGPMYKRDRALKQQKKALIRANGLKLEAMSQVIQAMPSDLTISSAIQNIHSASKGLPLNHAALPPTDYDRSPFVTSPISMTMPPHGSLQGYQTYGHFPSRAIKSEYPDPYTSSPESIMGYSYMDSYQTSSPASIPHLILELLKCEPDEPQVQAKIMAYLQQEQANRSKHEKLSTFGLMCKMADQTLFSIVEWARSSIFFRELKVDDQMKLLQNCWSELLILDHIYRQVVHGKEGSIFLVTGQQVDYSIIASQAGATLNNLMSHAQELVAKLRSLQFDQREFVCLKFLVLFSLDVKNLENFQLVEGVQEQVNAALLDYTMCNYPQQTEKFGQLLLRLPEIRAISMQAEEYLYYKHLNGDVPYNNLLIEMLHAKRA
Experiment: LRH-1 (NR5A2) inverse agonists, retest, confirmation, cell-based, luminescence (AID 651613);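 note: HEK293T cells co-transfected with LRH-1 and StAR promoter luciferase reporter; 0% = vehicle wells and 100% = parental cells lacking receptor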
Settings: cell-based LRH-1 luciferase reporter, inverse agonism; at 3.6 µM; hits give high values

| Compound | inhibition |
| --- | --- |
| COc1ccc(S(=O)(=O)/N=C2\C=C(Nc3ccc(O)cc3)C(=O)c3ccccc32)cc1 | 107% (active) |
| Oc1ccccc1N=Nc1nc(-c2ccccc2)c(-c2ccccc2)[nH]1 | 98.3% (active) |
| Nc1ccc2c(c1)C(=O)C(=O)c1ccccc1-2 | 110% (active) |
| CCN1/C(=C/C=C/c2oc3ccc(-c4ccccc4)cc3[n+]2CC)Oc2ccc(-c3ccccc3)cc21 | 110% (active) |
| Cc1ccc(C(C)C)c(OCc2ccc(C(=O)N/N=C/c3ccc(O)cc3O)cc2)c1 | 100% (active) |
| COc1cccc(N2CCN(c3ncnc4c3[nH]c3ccc(F)cc34)CC2C)c1 (stereo not drawn) | 108% (active) |
| O=c1c2ccccc2nc(N/N=C/c2c(O)ccc3ccccc23)n1O | 101% (active) |
| Cn1nc(-c2ccccn2)nc2c(=O)n(C)c(=O)nc1-2 | 58.9% (active) |

Biological target: Steroidogenic factor 1 (Homo sapiens) (UniProt Q13285)
Sequence (Q13285 whole entry, looked up): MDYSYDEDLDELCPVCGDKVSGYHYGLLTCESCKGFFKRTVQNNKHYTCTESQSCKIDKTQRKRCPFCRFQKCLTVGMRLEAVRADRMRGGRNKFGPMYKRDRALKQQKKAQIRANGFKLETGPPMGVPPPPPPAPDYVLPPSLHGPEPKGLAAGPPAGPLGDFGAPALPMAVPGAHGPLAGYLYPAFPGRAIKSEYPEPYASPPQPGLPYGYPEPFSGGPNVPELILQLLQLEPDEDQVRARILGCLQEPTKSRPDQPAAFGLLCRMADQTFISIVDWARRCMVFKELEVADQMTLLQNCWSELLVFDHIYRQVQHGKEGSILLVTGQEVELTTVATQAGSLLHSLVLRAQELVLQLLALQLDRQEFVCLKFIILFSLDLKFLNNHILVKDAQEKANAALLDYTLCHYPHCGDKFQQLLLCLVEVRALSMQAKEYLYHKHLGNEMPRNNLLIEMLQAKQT
Experiment: SF1 (NR5A1) inverse agonists, counter-screen for LRH-1 inverse agonist project, cell-based, luminescence, high throughput (AID 651614; in the data active = inhibition above about 44%;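 note: cells cotransfected with StAR promoter reporter and SF1 expression vector; 0% = vehicle on cells with receptor and 100% = vehicle on cells lacking receptor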)
Settings: cell-based SF1 luciferase reporter, at 3.6 µM, hits give high values

| Compound | inhibition |
| --- | --- |
| COc1ccc(S(=O)(=O)/N=C2\C=C(Nc3ccc(O)cc3)C(=O)c3ccccc32)cc1 | 96.7% (active) |
| Oc1ccccc1N=Nc1nc(-c2ccccc2)c(-c2ccccc2)[nH]1 | 84% (active) |
| Nc1ccc2c(c1)C(=O)C(=O)c1ccccc1-2 | 98.9% (active) |
| CCN1/C(=C/C=C/c2oc3ccc(-c4ccccc4)cc3[n+]2CC)Oc2ccc(-c3ccccc3)cc21 | 97.2% (active) |
| Cc1ccc(C(C)C)c(OCc2ccc(C(=O)N/N=C/c3ccc(O)cc3O)cc2)c1 | 80.9% (active) |
| COc1cccc(N2CCN(c3ncnc4c3[nH]c3ccc(F)cc34)CC2C)c1 (stereo not drawn) | 97.8% (active) |
| O=c1c2ccccc2nc(N/N=C/c2c(O)ccc3ccccc23)n1O | 90.2% (active) |
| Cn1nc(-c2ccccn2)nc2c(=O)n(C)c(=O)nc1-2 | 73.7% (active) |

Tested on: not listed separately
Experiment: VP16 transactivation reporter inhibitors, counter-screen for LRH-1 inverse agonist project, cell-based, luminescence, high throughput (AID 651615; in the data active = inhibition above about 33%)
Settings: Gal4-VP16 luciferase reporter cells, at 3.6 µM, hits give high values

| Compound | inhibition |
| --- | --- |
| COc1ccc(S(=O)(=O)/N=C2\C=C(Nc3ccc(O)cc3)C(=O)c3ccccc32)cc1 | 97.2% (active) |
| Oc1ccccc1N=Nc1nc(-c2ccccc2)c(-c2ccccc2)[nH]1 | 65.3% (active) |
| Nc1ccc2c(c1)C(=O)C(=O)c1ccccc1-2 | 99.1% (active) |
| CCN1/C(=C/C=C/c2oc3ccc(-c4ccccc4)cc3[n+]2CC)Oc2ccc(-c3ccccc3)cc21 | 96.4% (active) |
| Cc1ccc(C(C)C)c(OCc2ccc(C(=O)N/N=C/c3ccc(O)cc3O)cc2)c1 | 71.2% (active) |
| COc1cccc(N2CCN(c3ncnc4c3[nH]c3ccc(F)cc34)CC2C)c1 (stereo not drawn) | 97.2% (active) |
| O=c1c2ccccc2nc(N/N=C/c2c(O)ccc3ccccc23)n1O | 78.3% (active) |
| Cn1nc(-c2ccccn2)nc2c(=O)n(C)c(=O)nc1-2 | 75.1% (active) |

Tested on: transactivating tegument protein VP16 (Human herpesvirus 1)
Experiment: VP16 transactivation reporter inhibitors, counter-screen for SRC2 inhibitor project, cell-based, luminescence, single concentration (AID 652007; in the data active = inhibition above about 36%)
Settings: cell-based VP16 transactivation luciferase reporter, at 8.9 µM, hits give high values

| Compound | inhibition |
| --- | --- |
| Cc1ccc(C(C)C)c(OCc2ccc(C(=O)N/N=C/c3cccc(O)c3O)cc2)c1 | 34.8% |
| COc1ccc(S(=O)(=O)/N=C2\C=C(Nc3ccc(O)cc3)C(=O)c3ccccc32)cc1 | 67% (active) |
| Nc1ccc2c(c1)C(=O)C(=O)c1ccccc1-2 | 97% (active) |
| O=C(Nc1ccc(OC(F)(F)F)cc1)c1ccc2c(c1)no[n+]2[O-] | -77.2% |
| COC(=O)c1cc(C)nc2c1C(=O)C(=O)C=C2N1CCOCC1 | 54.2% (active) |
| Cc1ccc(C(C)C)c(OCc2ccc(C(=O)N/N=C/c3ccc(O)cc3O)cc2)c1 | 20.9% |
| COc1cccc(N2CCN(c3ncnc4c3[nH]c3ccc(F)cc34)CC2C)c1 (stereo not drawn) | 95.4% (active) |
| Cn1nc(-c2ccccn2)nc2c(=O)n(C)c(=O)nc1-2 | 13.4% |

Biological target: Nuclear receptor coactivator 2 (Homo sapiens) (UniProt Q15596)
Sequence (Q15596 whole entry, looked up): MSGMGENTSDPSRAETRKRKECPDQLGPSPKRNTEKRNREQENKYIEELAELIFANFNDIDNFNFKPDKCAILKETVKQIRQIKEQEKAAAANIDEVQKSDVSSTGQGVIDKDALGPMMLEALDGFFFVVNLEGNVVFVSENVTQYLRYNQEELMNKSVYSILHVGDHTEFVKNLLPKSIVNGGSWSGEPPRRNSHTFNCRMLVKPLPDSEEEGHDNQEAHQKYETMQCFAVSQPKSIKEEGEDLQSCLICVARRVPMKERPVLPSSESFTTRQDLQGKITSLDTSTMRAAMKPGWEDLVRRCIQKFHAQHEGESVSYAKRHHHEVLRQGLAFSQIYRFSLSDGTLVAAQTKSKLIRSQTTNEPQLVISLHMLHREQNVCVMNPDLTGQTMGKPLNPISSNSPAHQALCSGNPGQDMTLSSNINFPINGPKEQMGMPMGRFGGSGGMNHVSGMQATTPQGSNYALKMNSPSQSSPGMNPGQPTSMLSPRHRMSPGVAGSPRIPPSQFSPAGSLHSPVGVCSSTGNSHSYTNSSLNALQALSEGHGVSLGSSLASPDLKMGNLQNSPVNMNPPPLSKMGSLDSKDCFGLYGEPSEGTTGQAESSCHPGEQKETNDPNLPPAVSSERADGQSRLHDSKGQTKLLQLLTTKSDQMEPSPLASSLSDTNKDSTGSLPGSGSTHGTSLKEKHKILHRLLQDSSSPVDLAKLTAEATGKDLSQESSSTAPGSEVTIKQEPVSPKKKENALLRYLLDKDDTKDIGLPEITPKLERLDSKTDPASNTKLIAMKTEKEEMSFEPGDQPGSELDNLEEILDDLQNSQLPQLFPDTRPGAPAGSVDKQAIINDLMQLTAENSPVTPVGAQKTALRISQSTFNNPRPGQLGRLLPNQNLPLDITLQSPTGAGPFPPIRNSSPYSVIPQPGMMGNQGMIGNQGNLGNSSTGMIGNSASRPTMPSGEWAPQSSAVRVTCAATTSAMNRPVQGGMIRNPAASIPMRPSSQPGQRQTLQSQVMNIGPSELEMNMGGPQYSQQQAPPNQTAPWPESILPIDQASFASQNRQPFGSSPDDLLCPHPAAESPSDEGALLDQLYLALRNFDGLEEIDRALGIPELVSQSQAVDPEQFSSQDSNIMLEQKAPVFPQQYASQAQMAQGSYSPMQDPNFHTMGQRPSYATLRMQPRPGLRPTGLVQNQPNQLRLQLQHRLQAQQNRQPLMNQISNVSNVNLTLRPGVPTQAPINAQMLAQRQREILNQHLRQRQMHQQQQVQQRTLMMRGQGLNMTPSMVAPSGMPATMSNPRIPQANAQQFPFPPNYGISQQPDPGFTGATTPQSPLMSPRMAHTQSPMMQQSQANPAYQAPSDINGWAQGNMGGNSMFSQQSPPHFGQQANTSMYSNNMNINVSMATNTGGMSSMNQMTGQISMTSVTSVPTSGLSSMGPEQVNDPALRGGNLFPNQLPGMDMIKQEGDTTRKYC
Experiment: SRC2 coactivator transcriptional activity inhibitors, confirmation, cell-based, luminescence, HEK293, triplicate (AID 652008;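 active = mean inhibition above 46.5%, the solvent-only control mean plus 3 SD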;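 note: 0% = DMSO-treated cells and 100% = Gossypol at 36 µM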)
Settings: HEK293 GAL4-SRC2 luciferase reporter, at 8.9 µM, hits give high values

| Compound | inhibition |
| --- | --- |
| Cc1ccc(C(C)C)c(OCc2ccc(C(=O)N/N=C/c3cccc(O)c3O)cc2)c1 | 83.9% (active) |
| COc1ccc(S(=O)(=O)/N=C2\C=C(Nc3ccc(O)cc3)C(=O)c3ccccc32)cc1 | 73% (active) |
| Nc1ccc2c(c1)C(=O)C(=O)c1ccccc1-2 | 98.8% (active) |
| O=C(Nc1ccc(OC(F)(F)F)cc1)c1ccc2c(c1)no[n+]2[O-] | -55.7% |
| COC(=O)c1cc(C)nc2c1C(=O)C(=O)C=C2N1CCOCC1 | 99.2% (active) |
| Cc1ccc(C(C)C)c(OCc2ccc(C(=O)N/N=C/c3ccc(O)cc3O)cc2)c1 | 68.3% (active) |
| COc1cccc(N2CCN(c3ncnc4c3[nH]c3ccc(F)cc34)CC2C)c1 (stereo not drawn) | 99.5% (active) |
| Cn1nc(-c2ccccn2)nc2c(=O)n(C)c(=O)nc1-2 | 70.7% (active) |
